# In PubChem BioAssay AID1159580 (chemical genetic matrix, 2015):
# In all, about 5,500 compounds went through this assay and about 2,000 (36%) were called active. Another 18% or so got no clear call; they are omitted. The list shows a part of the results. Values without a mark were called inactive. Cut-off read from the data, not from the text of the source: active = normalized growth mostly below about 0.91 (no sharp cut-off); inconclusive = no clear call, values can overlap the other calls; inactive = mostly above about 0.92.
# Assay: chemical genetic growth profiling, strain panel (AID 1159580);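 note: tested at 20 µM; growth read once vehicle control cultures reached saturation at 30 °C; 1 = growth at the plate median or of vehicle wells; lower values mean less growth of the strain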
# Settings: S. cerevisiae deletion strains, growth OD
# [1] = locus YAR019C, strain CDC15, hits give low values
# [2] = locus YBL105C, strain PKC1, hits give low values
# [3] = locus YBR135W, strain CKS1, hits give low values
# [4] = locus YBR136W, strain MEC1, hits give low values
# [5] = locus YBR160W, strain CDC28, hits give low values
# [6] = locus YDL017W, strain CDC7, hits give low values
# [7] = locus YDL028C, strain MPS1, hits give low values
# [8] = locus YDL101C, strain DUN1, hits give low values
# [9] = locus YDL108W, strain KIN28, hits give low values
# [10] = locus YDL132W, strain cdc53, hits give low values
# [11] = locus YDL214C, strain PRR2, hits give low values
# [12] = locus YDR052C, strain DBF4, hits give low values
# [13] = locus YDR054C, strain cdc34, hits give low values
# [14] = locus YDR226W, strain ADK1, hits give low values
# [15] = locus YDR477W, strain SNF1, hits give low values
# [16] = locus YER123W, strain YCK3, hits give low values
# [17] = locus YER133W, strain GLC7, hits give low values
# [18] = locus YFL009W, strain cdc4, hits give low values
# [19] = locus YFL029C, strain CAK1, hits give low values
# [20] = locus YFR003C, strain YPI1, hits give low values
# [21] = locus YFR019W, strain FAB1, hits give low values
# [22] = locus YFR028C, strain CDC14, hits give low values
# [23] = locus YGR040W, strain KSS1, hits give low values
# [24] = locus YGR052W, strain FMP48, hits give low values
# [25] = locus YGR092W, strain DBF2, hits give low values
# [26] = locus YHR030C, strain SLT2, hits give low values
# [27] = locus YHR079C, strain IRE1, hits give low values
# [28] = locus YHR082C, strain KSP1, hits give low values
# [29] = locus YHR205W, strain SCH9, hits give low values
# [30] = locus YIL147C, strain SLN1, hits give low values
# [31] = locus YJL095W, strain BCK1, hits give low values
# [32] = locus YJL128C, strain PBS2, hits give low values
# [33] = locus YJL157C, strain FAR1, hits give low values
# [34] = locus YJR016C, strain ILV3, hits give low values
# [35] = locus YJR066W, strain TOR1 (second series), hits give low values
# [36] = locus YJR066W, strain TOR1, hits give low values
# [37] = locus YKL048C, strain ELM1, hits give low values
# [38] = locus YKL067W, strain YNK1, hits give low values
# [39] = locus YKL101W, strain HSL1, hits give low values
# [40] = locus YKL193C, strain SDS22, hits give low values
# [41] = locus YKL203C, strain TOR2, hits give low values
# [42] = locus YLR113W, strain HOG1, hits give low values
# [43] = locus YLR133W, strain CKI1, hits give low values
# [44] = locus YLR403W, strain SFP1, hits give low values
# [45] = locus YML070W, strain DAK1, hits give low values
# [46] = locus YMR001C, strain CDC5, hits give low values
# [47] = locus YMR205C, strain PFK2 (second series), hits give low values
# [48] = locus YMR277W, strain FCP1, hits give low values
# [49] = locus YNL006W, strain LST8, hits give low values
# [50] = locus YNL020C, strain ARK1, hits give low values
# [51] = locus YNL161W, strain CBK1, hits give low values
# [52] = locus YNL183C, strain NPR1, hits give low values
# [53] = locus YNL207W, strain RIO2, hits give low values
# [54] = locus YNL222W, strain SSU72, hits give low values
# [55] = locus YNL307C, strain MCK1 (second series), hits give low values
# [56] = locus YOL078W, strain AVO1, hits give low values
# [57] = locus YOL136C, strain PFK27, hits give low values
# [58] = locus YOR061W, strain CKA2, hits give low values
# [59] = locus YOR119C, strain RIO1, hits give low values
# [60] = locus YOR231W, strain MKK1, hits give low values
# [61] = locus YOR329C, strain SCD5, hits give low values
# [62] = locus YPL031C, strain PHO85, hits give low values
# [63] = locus YPL153C, strain RAD53, hits give low values
# [64] = locus YPL204W, strain HRR25, hits give low values
# [65] = locus YPL209C, strain IPL1, hits give low values
# [66] = locus YPL256C, strain CLN2, hits give low values
# [67] = locus YPR025C, strain CCL1, hits give low values
# [68] = locus YPR106W, strain ISR1, hits give low values
# [69] = locus YPR111W, strain DBF20, hits give low values
# [70] = strain NNK1, hits give low values
# [71] = strain TSCII, hits give low values
smiles,measurement,setting,value
O=C(NCc1ccco1)c1csc(C2COc3ccccc3O2)n1 (configuration not stated),normalized growth,[1],0.916
same,normalized growth,[2],0.917
same,normalized growth,[3],0.918
same,normalized growth,[4],0.925
same,normalized growth,[5],0.914
same,normalized growth,[6],0.925
same,normalized growth,[7],0.919
same,normalized growth,[8],0.964
same,normalized growth,[9],0.937
same,normalized growth,[10],0.897
same,normalized growth,[11],0.854
same,normalized growth,[12],0.909 (active)
same,normalized growth,[13],0.875 (active)
same,normalized growth,[14],0.923
same,normalized growth,[15],0.773
same,normalized growth,[16],0.663
same,normalized growth,[17],0.902
same,normalized growth,[18],0.913
same,normalized growth,[19],0.915
same,normalized growth,[20],0.931
same,normalized growth,[21],0.711 (active)
same,normalized growth,[22],0.936
same,normalized growth,[23],0.868
same,normalized growth,[24],0.802
same,normalized growth,[25],0.154 (active)
same,normalized growth,[26],0.623 (active)
same,normalized growth,[27],0.712
same,normalized growth,[28],0.896
same,normalized growth,[29],0.894
same,normalized growth,[30],0.922
same,normalized growth,[31],0.689
same,normalized growth,[32],0.98
same,normalized growth,[33],0.797
same,normalized growth,[34],0.904
same,normalized growth,[35],0.343 (active)
same,normalized growth,[36],0.745
same,normalized growth,[37],0.906
same,normalized growth,[38],0.841
same,normalized growth,[39],0.873
same,normalized growth,[40],0.932
same,normalized growth,[41],0.851
same,normalized growth,[42],0.811 (active)
same,normalized growth,[43],0.845
same,normalized growth,[44],0.839
same,normalized growth,[45],0.689
same,normalized growth,[46],0.919
same,normalized growth,[47],0.893
same,normalized growth,[48],0.915
same,normalized growth,[49],0.926
same,normalized growth,[50],0.843
same,normalized growth,[51],0.921
same,normalized growth,[52],0.737
same,normalized growth,[53],0.915
same,normalized growth,[54],0.917
same,normalized growth,[55],0.585 (active)
same,normalized growth,[56],0.928
same,normalized growth,[57],0.66 (active)
same,normalized growth,[58],0.586 (active)
same,normalized growth,[59],0.894
same,normalized growth,[60],0.746
same,normalized growth,[61],0.909
same,normalized growth,[62],0.85
same,normalized growth,[63],0.773
same,normalized growth,[64],0.796
same,normalized growth,[65],0.923
same,normalized growth,[66],0.754 (active)
same,normalized growth,[67],0.916
same,normalized growth,[68],0.956
same,normalized growth,[69],0.947
same,normalized growth,[70],0.944
same,normalized growth,[71],0.92
c1ccc2c(c1)OCC(C1=NCCN1)O2 (configuration not stated),normalized growth,"locus YAL013W, strain DEP1, hits give low values",1.02
same,normalized growth,"locus YAL040C, strain CLN3, hits give low values",1
same,normalized growth,"locus YCL061C, strain MRC1 (second series), hits give low values",1
same,normalized growth,"locus YDR363W, strain ESC2, hits give low values",1.03
same,normalized growth,"locus YER002W, strain NOP16, hits give low values",0.987
same,normalized growth,"locus YGR078C, strain PAC10, hits give low values",1.01
same,normalized growth,"locus YGR229C, strain SMI1, hits give low values",1.02
same,normalized growth,"locus YJR075W, strain HOC1, hits give low values",1
same,normalized growth,"locus YMR263W, strain SAP30, hits give low values",1.02
same,normalized growth,"locus YMR307W, strain GAS1, hits give low values",0.996
same,normalized growth,"locus YNL175C, strain NOP13, hits give low values",1.02
same,normalized growth,"locus YNL197C, strain WHI3, hits give low values",1.01
same,normalized growth,"locus YNL224C, strain SQS1, hits give low values",1.01
same,normalized growth,"locus YOR083W, strain WHI5 (second series), hits give low values",0.996
same,normalized growth,"locus YPL055C, strain LGE1, hits give low values",1.01
N/C(=N/OC(=O)c1ccc(Cl)cc1)c1ccc(F)cc1F,normalized growth,[1],0.896
same,normalized growth,[2],0.917
same,normalized growth,[3],0.9
same,normalized growth,[4],0.921
same,normalized growth,[5],0.903
same,normalized growth,[6],0.923
same,normalized growth,[7],0.916
same,normalized growth,[8],0.94
same,normalized growth,[9],0.914
same,normalized growth,[10],0.879 (active)
same,normalized growth,[11],0.559 (active)
same,normalized growth,[12],0.913
same,normalized growth,[13],0.871 (active)
same,normalized growth,[14],0.899
same,normalized growth,[15],0.491 (active)
same,normalized growth,[16],0.482 (active)
same,normalized growth,[17],0.446 (active)
same,normalized growth,[18],0.872 (active)
same,normalized growth,[19],0.889
same,normalized growth,[20],0.919
same,normalized growth,[21],0.541 (active)
same,normalized growth,[22],0.916
same,normalized growth,[23],0.505 (active)
same,normalized growth,[24],0.487 (active)
same,normalized growth,[25],0.305 (active)
same,normalized growth,[26],0.139 (active)
same,normalized growth,[27],0.244 (active)
same,normalized growth,[28],0.465 (active)
same,normalized growth,[29],0.21 (active)
same,normalized growth,[30],0.91
same,normalized growth,[31],0.243 (active)
same,normalized growth,[32],0.977
same,normalized growth,[33],0.543 (active)
same,normalized growth,[34],0.892 (active)
same,normalized growth,[35],0.239 (active)
same,normalized growth,[36],0.309 (active)
same,normalized growth,[37],0.821
same,normalized growth,[38],0.631 (active)
same,normalized growth,[39],0.593 (active)
same,normalized growth,[40],0.887 (active)
same,normalized growth,[41],0.384 (active)
same,normalized growth,[42],0.348 (active)
same,normalized growth,[43],0.659 (active)
same,normalized growth,[44],0.419 (active)
same,normalized growth,[45],0.556 (active)
same,normalized growth,[46],0.891
same,normalized growth,[47],0.684 (active)
same,normalized growth,[48],0.881 (active)
same,normalized growth,[49],0.896 (active)
same,normalized growth,[50],0.579 (active)
same,normalized growth,[51],0.894 (active)
same,normalized growth,[52],0.37 (active)
same,normalized growth,[53],0.854 (active)
same,normalized growth,[54],0.913
same,normalized growth,[55],0.38 (active)
same,normalized growth,[56],0.879 (active)
same,normalized growth,[57],0.542 (active)
same,normalized growth,[58],0.731
same,normalized growth,[59],0.463 (active)
same,normalized growth,[60],0.276 (active)
same,normalized growth,[61],0.899 (active)
same,normalized growth,[62],0.395 (active)
same,normalized growth,[63],0.398 (active)
same,normalized growth,[64],0.425 (active)
same,normalized growth,[65],0.902
same,normalized growth,[66],0.368 (active)
same,normalized growth,[67],0.898
same,normalized growth,[68],0.947
same,normalized growth,[69],0.936
same,normalized growth,[70],0.917
same,normalized growth,[71],0.878 (active)
